Tested on: Vero E6 infected with SARS-CoV-2
Test: inhibition of SARS-CoV-2 cytopathic effect; higher = more antiviral protection, active = above 15
Settings: 48 h

Measured: inhibition of SARS-CoV-2 cytopathic effect

O=c1[nH]c2ccccc2c(=O)n1CCCN1CCN(c2ccccc2)CC1 [pelanserin]
inactive: 1 nM 0.03% | 8.33 nM 1.75% | 100 nM -0.08% | 833.33 nM 1.18% | 10000 nM 0.03%

CC/C(=C(/c1ccc(OCCN(C)C)cc1)c1cccc(O)c1)c1ccccc1 [droloxifene]
active: 10000 nM 34.5%
inactive: 1 nM 0.66% | 8.33 nM -1.2% | 100 nM 1.69% | 833.33 nM 0.64%

C=C1CC[C@H](O)C/C1=C/C=C1\CCC[C@]2(C)[C@@H]([C@H](C)CCCC(C)C)CC[C@@H]12 [cholecalciferol]
inactive: 1 nM -2.37% | 8.33 nM -2.07% | 100 nM -1.56% | 833.33 nM -2.03% | 10000 nM 0.91%

COc1ccccc1OC(=O)C(C)c1ccc(CC(C)C)cc1 (stereo not given) [metoxibutropate]
inactive: 1 nM -3.38% | 8.33 nM -2.87% | 100 nM -1.26% | 833.33 nM -1.98% | 10000 nM -3.16%

N=C(NCCC[C@H](N)C(=O)O)N[N+](=O)[O-] [NG-nitro-arginine]
inactive: 1 nM 4.03% | 8.33 nM -0.95% | 100 nM -0.93% | 833.33 nM 0.27% | 10000 nM -0.46%

Cc1ncc(CN2CC=C(c3ccccc3)CC2)c(N)n1
inactive: 1 nM 0.67% | 8.33 nM 0.52% | 100 nM -0.09% | 833.33 nM 0.15% | 10000 nM 0.43%

N#Cc1ccc(-c2csc(NN=C3CCCC3)n2)cc1 [remodelin]
inactive: 1 nM 0.9% | 8.33 nM 1% | 100 nM 1.18% | 833.33 nM 0.48% | 10000 nM 0.34%

C[C@@H]1NC(=O)[C@@H]2CCCN2C(=O)[C@H](CC(N)=O)NC(=O)[C@@H]2CSSC[C@H](N)C(=O)N[C@H]3CSSC[C@H](NC1=O)C(=O)N[C@@H]([C@@H](C)O)C(=O)NCC(=O)N[C@H](C(=O)N[C@@H](Cc1ccc(O)cc1)C(=O)O)CSSC[C@H](NC(=O)[C@H](Cc1ccc(O)cc1)NC(=O)[C@H](CCC(=O)O)NC3=O)C(=O)N2 [linaclotide]
inactive: 1 nM -2.9% | 8.33 nM 0.88% | 100 nM 1.75% | 833.33 nM 1% | 10000 nM 3.24%

CCOc1cc(OCC)c(C(=O)CCC(=O)O)cc1OCC [trepibutone]
inactive: 1 nM -2.61% | 8.33 nM 0.72% | 100 nM -0.04% | 833.33 nM -0.1% | 10000 nM 0.69%

Cc1cc(I)ccc1Nc1c(C(=O)NOCC2CC2)cc(F)c(F)c1F
inactive: 1 nM 0.41% | 8.33 nM 5.24% | 100 nM 7.71% | 833.33 nM -0.67% | 10000 nM -4.88%

CC(=O)[C@@]12O[C@](C)(c3ccccc3)O[C@@H]1C[C@H]1[C@@H]3CCC4=CC(=O)CC[C@]4(C)[C@H]3CC[C@@]12C [algestone-acetophenide]
inactive: 1 nM 0.43% | 8.33 nM 0.88% | 100 nM 1.95% | 833.33 nM 2.43% | 10000 nM 2.91%

CCOc1ccc(Nc2nc(-c3c(C)nc4ccccn34)cs2)cc1
inactive: 1 nM -1.73% | 8.33 nM -0.39% | 100 nM -1.68% | 833.33 nM 2.2% | 10000 nM 1.71%

Cc1cc(C(C)(C)C)cc(C)c1CC1=NCCN1 [xylometazoline]
inactive: 1 nM -7.36% | 8.33 nM -8.77% | 100 nM -5.88% | 833.33 nM -7.35% | 10000 nM -6.68%

O=c1c(-c2ccccc2)c1-c1ccccc1 [diphencyprone]
inactive: 1 nM -0.95% | 8.33 nM 0.49% | 100 nM -1.61% | 833.33 nM -1.95% | 10000 nM 5.98%

CC(=O)OCC1=C(C(=O)O)N2C(=O)[C@@H](N)[C@H]2SC1 [7-aminocephalosporanic-acid]
inactive: 1 nM -5.97% | 8.33 nM -2.34% | 100 nM -5.2% | 833.33 nM -0.34% | 10000 nM 3.59%

CN/C(=N\S(=O)(=O)c1ccc(Cl)cc1)N1C[C@H](c2ccccc2)C(c2ccc(Cl)cc2)=N1 (racemic)
inactive: 1 nM -2.29% | 8.33 nM -0.66% | 100 nM -0.25% | 833.33 nM 1.24% | 10000 nM -3.73%

COc1ccccc1OC(=O)c1ccccc1OC(C)=O [guacetisal]
inactive: 1 nM -0.24% | 8.33 nM -1.18% | 100 nM 1.85% | 833.33 nM 4.31% | 10000 nM -0.68%
